Assay outcomes deposited in PubChem by Buhrlage Lab, Dana-Farber Cancer Institute and Novartis Institutes for BioMedical Research (Cambridge, Mass).
Most compounds without a hit are left out; they make up all but 11% or so of the library.
USP28 block = inhibitors of human USP28 deubiquitinase; inhibition, % at 25 µM; purified USP28, Ub-rhodamine cleavage fluorescence, 30 min; Ubiquitin carboxyl-terminal hydrolase 28 (Homo sapiens), Q96RU2; AID 1645857, 2021; 47,000 tested, 3% active
OTUD3 block = inhibitors of human OTUD3 deubiquitinase; purified OTUD3, Ub-rhodamine fluorescence, 2 h; inhibition, % at 25 µM; 47,000 tested, 0.7% active
USP30 block = inhibitors of human USP30 deubiquitinase; Ubiquitin carboxyl-terminal hydrolase 30 (Homo sapiens), Q70CQ3; purified USP30, Ub-rhodamine cleavage fluorescence; inhibition, % at 25 µM; 47,000 tested, 5.3% active
Target sequence (Q70CQ3 whole entry, looked up): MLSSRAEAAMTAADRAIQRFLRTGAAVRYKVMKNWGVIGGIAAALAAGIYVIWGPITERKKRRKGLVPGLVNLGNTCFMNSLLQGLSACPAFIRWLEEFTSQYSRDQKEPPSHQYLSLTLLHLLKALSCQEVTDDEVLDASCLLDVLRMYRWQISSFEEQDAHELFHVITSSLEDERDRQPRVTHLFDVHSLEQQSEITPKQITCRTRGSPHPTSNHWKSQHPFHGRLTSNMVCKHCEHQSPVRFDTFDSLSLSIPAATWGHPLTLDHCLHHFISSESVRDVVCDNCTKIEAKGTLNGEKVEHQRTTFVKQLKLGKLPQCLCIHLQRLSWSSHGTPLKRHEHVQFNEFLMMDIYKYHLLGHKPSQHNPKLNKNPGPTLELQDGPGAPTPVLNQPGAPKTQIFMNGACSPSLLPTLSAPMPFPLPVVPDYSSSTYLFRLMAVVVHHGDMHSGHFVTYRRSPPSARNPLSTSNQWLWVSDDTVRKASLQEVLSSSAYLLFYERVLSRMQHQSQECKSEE
USP17 inh = inhibitors of human USP17 deubiquitinase. inhibition, % at 50 µM. Ubiquitin carboxyl-terminal hydrolase 17-like protein 5 (Homo sapiens), A8MUK1. 47,000 tested, 6.5% active. purified USP17, Ub-rhodamine cleavage fluorescence, 3 h
Of the large screens only hits and unclear results are named; the others gave an inactive call. Rule as the data show it: active = inhibition above about 30%; inactive = the rest.

COc1cccc(Cn2nc3n(CC(C)C)c(=O)c4ccc(C(=O)NC(C)C)cc4n3c2=O)c1	USP30 block 30.3
Cn1ncc2c(Nc3ccc(F)cc3)nc(NCCN3CCOCC3)nc21	none
CC(NC(=O)c1ccccc1)c1nc2ccccc2n1CC(=O)NC1CCCCC1 (centres undefined)	USP30 block 39, USP17 inh 39
C=Cc1ccc(Cn2c(C(=O)O)c(CNC3CC3)c3ccccc32)cc1	none
CCOC(=O)N1CCN(S(=O)(=O)c2ccc(C(=O)Nc3ccc(OCC)cc3)cc2)CC1	none
Fc1ccc(-c2nc(-c3cnccn3)no2)c(Cl)c1	USP30 block 36
CC(NC(=O)c1ccccc1)c1nc2ccccc2n1CC(=O)Nc1ccc(C#N)cc1 (centres undefined)	none
Cc1nn(-c2ccccc2)cc1-c1noc(C(=O)NCc2ccc3c(c2)OCO3)n1	none
Cc1c(-c2noc(-c3ccccc3)n2)nnn1Cc1cccc(F)c1	none
O=C(Cc1ccc(-n2c(=O)[nH]c3ccsc3c2=O)cc1)N1CCC(Cc2ccccc2)CC1	USP28 block 37.4, USP17 inh 46.6
CO[C@H]1/C=C/OC2(C)Oc3c(C)c(O)c4c(c3C2=O)C2(C=C(NC(=O)/C(C)=C\C=C\[C@H](C)[C@H](O)[C@@H](C)[C@@H](O)[C@@H](C)[C@H](OC(C)=O)C1C)C4=O)OCC(=O)O2 (some centres undefined)	USP17 inh 60
COc1ccc(NC(=O)CN2C(=O)CSc3ncccc32)cc1	none (no result: USP17 inh)
O=S(=O)(NCCc1nc(-c2ccc(Cl)cc2)no1)c1ccc(F)cc1	USP30 block 39
CSc1ccccc1NC(=O)COC(=O)C(Cc1c[nH]c2ccccc12)NC(=O)c1ccccc1Cl (centres undefined)	USP30 block 30
O=C(Nc1sc2c(c1-c1nc3ccccc3[nH]1)CCCC2)C1CC(=O)N(Cc2ccccc2)C1 (centres undefined)	USP17 inh 38
CCOC(=O)C(C)Sc1nc(=O)n2cccc(C)c2n1 (centres undefined)	USP30 block 30.2
Cc1cccc(N2CCN(C(=O)CN3Cc4ccccc4C3=O)CC2)c1C	none
CCN(c1ccc(NC(=O)CN2C(=O)NC3(CCCCC3)C2=O)cc1)C(C)C	none
Cc1cccc(NC(=O)CCc2nnc3c(=O)n(-c4ccc(C)c(C)c4)ccn23)c1	none
O=C1COC2(CCN(C(=O)C3(c4ccccc4F)CCCC3)C2)CN1c1ccccc1 (centres undefined)	none
CCOc1ccc(CCNC(=O)c2cc(Nc3ccccc3C)nc3ccccc23)cc1OCC	USP28 block 41, USP30 block 56, USP17 inh 58
COc1ccc(Cn2c3c(c(=O)[nH]c2=O)CN(C2CCCCC2)CN3)cc1	USP30 block 47, USP17 inh 43
c1ccc(-c2nnc3n2-c2ccccc2SC3)cc1	USP30 block 31.1
Clc1ccc(OCc2nc(-c3ccn4cnnc4c3)no2)cc1	USP28 block 45.3
Cc1nc(-c2noc(-c3ccncc3)n2)cn1CC(=O)N1CCN(c2ccc(F)cc2)CC1	USP30 block 62.3
COc1cc(S(=O)(=O)N2CCC(c3nc4c(nnn4Cc4ccc(F)cc4)c(=O)[nH]3)CC2)ccc1-n1cnnn1	USP30 block 46.9, USP17 inh 32.4
Cc1cccc(NC(=O)CN2C(=O)COc3cc(S(=O)(=O)N4CCCC4)ccc32)c1C	USP30 block 60
CN1C(=O)COc2ccccc2CCCC[C@@H]2[C@H]1CCCN2C(=O)c1cnccn1	none
Cc1ccccc1NC(=O)CN1C(=O)CC(c2ccccc2)S(=O)(=O)c2ccccc21 (centres undefined)	none
CC1(c2ccco2)NC(=O)N(CC(=O)Nc2ccc(N3CCCCCC3)cc2)C1=O (centres undefined)	USP17 inh 44
CCN(C)C(=O)c1cc(-c2cnc(-c3cccc(F)c3)nc2)cn1C	none
Cc1ccc(-c2c[n+](CC(=O)N(c3ccccc3)C(C)C)c3n2CCC3)cc1	none
O=S(=O)(Nc1nnc(C2CC2)s1)c1cccc2nonc12	USP17 inh 37 (no result: USP28 block, USP30 block)
CC1(C)CC2CC(C)(CN2Cc2c(O)ccc3ccccc23)C1 (centres undefined)	USP17 inh 56.9
COc1ccc(C2c3c(C)nn(-c4ccccc4)c3N=C3C(=O)Nc4ccccc4N32)cc1 (centres undefined)	none
Cc1ccc(NC(=O)Cn2c(-c3nc(C)no3)cccc2=O)c(C)c1	none (no result: USP17 inh)
